This passage reports Potency results from PubChem BioAssay (NCATS).

Assay [1] can be described thus: Quantitative High-Throughput drug screen in 47 multiple myeloma cell lines against the NCATS MIPE library collection: KHM11_PLB cell viability assay (AID 1918962). Note: nearly all actives have a fitted effect of over 35% in size. An outline of the steps: (§1)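 Relative luminescence from CellTiter-Glo served as the viability signal, referenced to DMSO-treated (100%) and cell-free medium (0%) controls. Treatment lasted 48 hours at 37C with 500 cells per well.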

The nature of assay [2]: Quantitative High-Throughput drug screen in 47 multiple myeloma cell lines against the NCATS MIPE library collection: H1112_PLB cell viability assay (AID 1918967; note: nearly all actives have a fitted effect of over 30% in size). An outline of the steps: (§2)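 Inhibition of cell viability is measured here. Each line was plated at 500 cells per well, treated with MIPE 4.0 drugs, kept 48 hours at 37C, then assayed for ATP content by CellTiter-Glo luminescence.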

Assay [3] is described as follows: Quantitative High-Throughput drug screen in 47 multiple myeloma cell lines against the NCATS MIPE library collection: Karpas25_ECACC cell viability assay (AID 1918968; note: nearly all actives have a fitted effect of over 35% in size). An outline of the steps: as §2
A short description of assay [4]: Quantitative High-Throughput drug screen in 47 multiple myeloma cell lines against the NCATS MIPE library collection: KMS27_JCRB cell viability assay (AID 1918970). Note: nearly all actives have a fitted effect of over 30% in size. An outline of the steps: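 Myeloma cells (500 per well) were exposed to MIPE 4.0 compounds for 48 h at 37 °C, 5% CO2; viability was read as ATP luminescence with CellTiter-Glo, normalized to DMSO-only (100%) and media-only (0%) wells.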

A short description of assay [5]: Quantitative High-Throughput drug screen in 47 multiple myeloma cell lines against the NCATS MIPE library collection: Karpas417_ECACC cell viability assay (AID 1918961). Particulars: Karpas417 myeloma viability, CellTiter-Glo ATP luminescence, 48 h; viability (% of DMSO): at 45.8 µM (top of the series). The method, boiled down:
as §1

Assay [6] in a line: Quantitative High-Throughput drug screen in 47 multiple myeloma cell lines against the NCATS MIPE library collection: JIM3_ECACC cell viability assay (AID 1918963; note: nearly all actives have a fitted effect of over 35% in size). The method, boiled down:
as §1

Assay [7] in a line: Quantitative High-Throughput drug screen in 47 multiple myeloma cell lines against the NCATS MIPE library collection: JJN3_DSMZ cell viability assay (AID 1918966; note: nearly all actives have a fitted effect of over 50% in size). An outline of the steps: as §2
Assay [8] is described as follows: Quantitative High-Throughput drug screen in 47 multiple myeloma cell lines against the NCATS MIPE library collection: JIM1_ECACC cell viability assay (AID 1918964). An outline of the steps: as §2
The nature of assay [9]: Quantitative High-Throughput drug screen in 47 multiple myeloma cell lines against the NCATS MIPE library collection: KMM1_JCRB cell viability assay (AID 1918960). Note: nearly all actives have a fitted effect of over 30% in size. An outline of the steps:
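Viability screen: myeloma cells (500/well) incubated 48 h at 37 °C, humidified 5% CO2, with pinned library compounds; CellTiter-Glo added, luminescence read; DMSO wells set 100%, medium-only wells 0%.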

Assay [10] can be described thus: Quantitative High-Throughput drug screen in 47 multiple myeloma cell lines against the NCATS MIPE library collection: INA6_PLB cell viability assay (AID 1918965; note: nearly all actives have a fitted effect of over 55% in size). An outline of the steps:
as §1

Inconclusive results are not listed. Activity calls are given as the source filed them. Calls come from the whole dose curve; as a rule, active = well fitted curve in the direction sought with a large enough effect; inconclusive = small, poorly fitted or top-dose-only effect, or another doubt; inactive = no such curve, though single readings can be large; an effect the other way counts as inactive or inconclusive.
Potency is the fitted concentration of half-maximal effect.

Turning to `CC(C)(O)C(=O)Nc1ccc([N+](=O)[O-])c(C(F)(F)F)c1`, the Potency is 20.9 µM (active) in assay [1], 9.35 µM (active) in [2], 9.35 µM (active) in [3] and 14.8 µM (active) in assay [4].
As for `C[C@H]1CCCC=CC2C[C@H](O)C[C@@H]2[C@H](O)C=CC(=O)O1` (stereo not given in full), the Potency result in [5], in assay [1], in [6], in [7] and in assay [3] was “inactive” throughout. In assay [4], the Potency is 0.001 µM (active).
On to `O=c1[nH]c2ccccc2n1C1CCN(Cc2ccc(-c3[nH]c4cc5ncnc5cc4nc3-c3ccccc3)cc2)CC1`, for which the Potency in assay [5] was 1.48 µM (active); in assay [6], 5.9 µM (active); in assay [8], 4.69 µM (active); in assay [7], 29.6 µM (active); in assay [3], 8.33 µM (active); in assay [4], 18.7 µM (active). For the same molecule, the Potency entry in assay [1] was “inactive”.
`C=C1C[C@H]2[C@H]3CCC(=O)[C@@]3(C)CC[C@@H]2[C@@]2(C)C=CC(=O)C=C12`: the figures for the Potency in [7], in assay [3] and in assay [4] were 14.8 µM (active), 16.6 µM (active) and 18.7 µM (active), respectively.
As to `COc1ccc(N(C(=O)Oc2c(C)cccc2C)c2ccnc(Nc3ccc(N4CCN(C)CC4)cc3)n2)c(OC)c1`, the Potency in assay [9] was 2.96 µM (active); in [8] it was 2.64 µM (active); in assay [7], 18.7 µM (active); in assay [3] it was 2.64 µM (active); in [4], 2.96 µM (active).
Consider `CC=C(C)C(=O)O[C@H]1C(C)=C2[C@@H]3OC(=O)[C@@](C)(O)[C@@]3(O)[C@@H](OC(=O)CCC)C[C@](C)(OC(C)=O)[C@@H]2[C@@H]1OC(=O)CCCCCCC`, for which the Potency in assay [1] is 0.332 µM (active); in assay [6], 0.264 µM (active); in assay [7], 0.0469 µM (active); in assay [3], 0.0833 µM (active). Moreover, the Potency result in assay [4] is “inactive”.
Consider `O=C(N[C@@H](COc1ccc2[nH]c(=O)[nH]c2c1)c1ccccc1)c1cccn(Cc2ccc(F)c(F)c2)c1=O`, for which the Potency was 18.7 µM (active) in assay [9] and 20.9 µM (active) in assay [4].
Turning to `O=C(NCC1CCOCC1)c1cnc(Nc2ccc(Cl)cc2Cl)nc1C(F)(F)F`, in assay [9], the Potency entry is “inactive”. Also, the Potency is 18.7 µM (active) in [10], 5.9 µM (active) in [2] and 4.69 µM (active) in assay [3].
Regarding `C=C[C@@H]1CN2CCC1C[C@@H]2[C@@H](O)c1ccnc2ccccc12` (stereo not given in full), the Potency in [3] is 8.33 µM (active); in assay [4], 5.26 µM (active).
With `Oc1ccc2c3c1O[C@H]1c4[nH]c5c(c4C[C@@]4(O)[C@@H](C2)N(CC2CC2)CC[C@]314)C[C@@]1(O)[C@H]2Cc3ccc(O)c4c3[C@@]1(CCN2CC1CC1)[C@H]5O4`, the Potency result in assay [1], in [6], in [8], in assay [10], in assay [3] and in assay [4] was “inactive” each time.
In the case of `C=CCON=C(C[C@H]1O[C@@H]2O[C@]3(C)CC[C@@H]4[C@H](C)CC[C@@H]([C@H]1C)[C@@]24OO3)[C@H]1O[C@@H]2O[C@]3(C)CC[C@H]4[C@H](C)CC[C@@H]([C@@H]1C)[C@@]24OO3`, the Potency in assay [5] is 0.148 µM (active); in assay [1], 0.418 µM (active); in assay [6], 0.372 µM (active); in [10], 0.469 µM (active); in [7] it was 0.418 µM (active); in assay [3] it was 0.209 µM (active).
In the case of `O=C(Oc1ccc([N+](=O)[O-])cc1)N1CCN(Cc2cccc(Oc3ccccc3)c2)CC1`, the Potency entry in [6] and in assay [4] was “inactive” in each case.
As for `C[C@]12CC[C@H]3[C@@H](CCC4=CC(=O)CC[C@@]43C)[C@H]1CC[C@H]2O`, the Potency result in assay [1], in assay [6], in assay [8], in assay [10], in [3] and in assay [4] was “inactive” in each case.
In the case of `CC(C)[C@H]1C(=O)N[C@H](CO)Cc2c[nH]c3cccc(c23)N1C`, the Potency entry in [9] and in [2] was “inactive” in each case.
As to `CC=C(C)C(=O)N[C@@H](c1ccccc1)[C@@H](O)C(=O)O[C@H]1C[C@@]2(O)[C@@H](OC(=O)c3ccccc3)[C@@H]3[C@]4(OC(C)=O)CO[C@@H]4C[C@H](O)[C@@]3(C)C(=O)[C@H](OC(C)=O)C(=C1C)C2(C)C`, the Potency result in [6], in [10] and in assay [3] was “inactive” in each case. Besides, the Potency in assay [4] was 0.0012 µM (active).
With `CC1=NN=C(c2ccc(N)cc2)c2cc3c(cc2C1)OCO3`, the Potency in [5] is 20.9 µM (active). Further, the Potency result in assay [6], in [10], in [7], in assay [2] and in [3] was “inactive” throughout.
